This note sets out measurements from PubChem BioAssay (NCI).

Among the test systems are HCT-15 colon; HT29 colon; SNB-75 CNS; U251 CNS; PC-3 prostate; SK-MEL-5 melanoma; UACC-62 melanoma; LOX IMVI melanoma; SK-MEL-28 melanoma; SK-MEL-2 melanoma; EKVX NSCLC; SN12C renal; UO-31 renal; TK-10 renal; ACHN renal; CAKI-1 renal; A498 renal; CCRF-CEM leukemia; MOLT-4 leukemia; SNB-19 CNS.
Assay in all cases: NCI-60 one-dose screen, 48 h (100 = growth as untreated, 0 = no growth, -100 = all killed)
Conditions in all cases: 10 µM unless noted

Molecules are shown by their SMILES. The panel holds about 83,000 compounds, 20% with a hit somewhere; the sample as a whole holds those more often.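 Plates (96-well) were seeded with cells, treated with compound at one concentration, and incubated for 48 hours before percent growth was determined.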 A number with no mark means an inactive call. Calls of active or inactive are those of the source. How the source made its calls: active means growth percent below 10; inactive means the rest.

In the case of `O=C(NCCCN1CCCCC1)c1ccc(-c2nc3ccc4[nH]ncc4c3c3c2CCCC3)cc1`, the growth in the assay on HCT-15 colon was 58.4%; in the assay with HT29 colon, 50.7%; in the assay with SNB-75 CNS, 17.6%; in the assay on U251 CNS, 66.7%; in the assay with PC-3 prostate, 29%; with SK-MEL-5 melanoma, 76.2%. Moreover, the growth is 62.6% with UACC-62 melanoma; 48.3% with LOX IMVI melanoma; 72.2% in the assay with SK-MEL-28 melanoma; 81.4% in the assay with SK-MEL-2 melanoma; 67.4% in the assay on EKVX NSCLC; 50.4% in the assay on SN12C renal. The growth in the assay with UO-31 renal was 54.4%; in the assay on TK-10 renal it was 43.7%; with ACHN renal, 27.4%; in the assay on CAKI-1 renal it was 10.9%; in the assay on A498 renal it was -10% (active); with CCRF-CEM leukemia it was 21.6%. For the same molecule, in the assay on MOLT-4 leukemia, the growth was 18.4%.
`CN(Cc1ccccc1)c1nc(Cl)c(C2CC(c3ccc4c(c3)OCO4)=NN2c2cc(Cl)cc(Cl)c2)s1` (stereo not given): the growth was 98.7% in the assay with HCT-15 colon; 97.8% in the assay with HT29 colon; 78.5% in the assay on SNB-75 CNS; 98.1% with U251 CNS; 93.5% in the assay with PC-3 prostate; 97.4% in the assay on SK-MEL-5 melanoma. The growth was 96.6% with UACC-62 melanoma; 96.6% in the assay on LOX IMVI melanoma; 99% in the assay with SK-MEL-28 melanoma; 101% in the assay on SK-MEL-2 melanoma; 95.1% in the assay on EKVX NSCLC; 99.1% in the assay with SN12C renal. The growth with UO-31 renal is 87.5%; with TK-10 renal it was 119%; with CAKI-1 renal it was 84.3%; with A498 renal, 115%; with CCRF-CEM leukemia, 97.1%; with MOLT-4 leukemia, 107%.
`Cn1cc(-c2csc(-c3cn(CCOC(N)=O)c4ccccc34)n2)c2cccnc21`: the growth is 64% in the assay on HCT-15 colon; 47.6% in the assay on HT29 colon; 80.7% with SNB-75 CNS; 78.6% in the assay on SNB-19 CNS; 77.8% in the assay on U251 CNS; 63.6% in the assay with PC-3 prostate. Besides, the growth in the assay on SK-MEL-5 melanoma was 71.9%; with SK-MEL-28 melanoma, 92.5%; in the assay on SK-MEL-2 melanoma it was 84.8%; with EKVX NSCLC, 68.7%; in the assay on SN12C renal, 88.3%; in the assay with UO-31 renal, 79.6%. Moreover, the growth in the assay with TK-10 renal is 82.6%; with ACHN renal, 97%; in the assay with CAKI-1 renal, 88.2%; in the assay with A498 renal it was 19%; in the assay with CCRF-CEM leukemia, 73.9%; with MOLT-4 leukemia it was 69.1%.
With `CN(C)CCCn1c2c(c3ccc(N4CCNCC4)cc3c1=O)C(=O)c1ccccc1-2`, the growth in the assay with HCT-15 colon was -36.5% (active); in the assay on HT29 colon, -52.4% (active); in the assay on SNB-75 CNS, 22.3%; with U251 CNS it was -54.1% (active); in the assay on PC-3 prostate it was -34.7% (active); in the assay on SK-MEL-5 melanoma, 28.7%. Besides, the growth was 51.8% in the assay on UACC-62 melanoma; -90% (active) with LOX IMVI melanoma; 59.7% in the assay with SK-MEL-28 melanoma; 39.6% in the assay with SK-MEL-2 melanoma; -39% (active) with EKVX NSCLC; 6.82% (active) in the assay with SN12C renal. The growth in the assay with UO-31 renal is 2.6% (active); with TK-10 renal it was -0.224% (active); in the assay with ACHN renal it was -10.5% (active); in the assay with CAKI-1 renal, 5.62% (active); in the assay with A498 renal, 74.3%; with CCRF-CEM leukemia, -4.22% (active). Also, in the assay with MOLT-4 leukemia, the growth is -21.9% (active).
`C=C1C(=O)O[C@H]2[C@H]1CC/C(CNS(=O)(=O)c1ccc3ccccc3c1)=C\CC[C@@]1(C)O[C@@H]21`: the growth in the assay on HCT-15 colon is -78.5% (active); in the assay on SNB-75 CNS it was 38.2%; in the assay on SNB-19 CNS it was 71.9%; with U251 CNS it was 48.9%; in the assay with PC-3 prostate, 53.6%; with SK-MEL-5 melanoma, 31.8%. Besides, the growth is -12% (active) in the assay on UACC-62 melanoma; -84.8% (active) with LOX IMVI melanoma; -8.36% (active) in the assay on SK-MEL-28 melanoma; 43.7% in the assay with SK-MEL-2 melanoma; 66.6% in the assay with EKVX NSCLC; 29.1% in the assay with SN12C renal. Also, the growth with UO-31 renal was -88% (active); with TK-10 renal it was -78.5% (active); in the assay on ACHN renal, -39.3% (active); in the assay on CAKI-1 renal it was 15.3%; in the assay with A498 renal it was 58.2%; in the assay with CCRF-CEM leukemia, -18.1% (active). The growth in the assay on MOLT-4 leukemia is -27.6% (active).
Take `CCCCCCCCN(CCCCCCCC)CC(O)c1cc(Cl)ccc1OC` (stereo not given): the growth in the assay on HCT-15 colon was 61.8%; with SNB-75 CNS, 76.5%; in the assay on SNB-19 CNS, 91.2%; in the assay on U251 CNS it was 78.6%; with PC-3 prostate, 71.9%; in the assay on SK-MEL-5 melanoma it was 56%. Besides, the growth was 64.6% with UACC-62 melanoma; 13.1% in the assay with LOX IMVI melanoma; 80.5% in the assay with SK-MEL-28 melanoma; 80.1% in the assay on SK-MEL-2 melanoma; 59.9% with EKVX NSCLC; 75.4% with SN12C renal. Further, the growth is 52.3% in the assay on UO-31 renal; 96.4% in the assay on TK-10 renal; 71.5% in the assay on ACHN renal; 62.3% in the assay with CAKI-1 renal; 54.8% with A498 renal; 92.8% in the assay with CCRF-CEM leukemia. Also, in the assay on MOLT-4 leukemia, the growth is 79.3%.
Regarding `NCCOCCOc1ccccc1`, the growth in the assay with HCT-15 colon was 104%; in the assay with SNB-75 CNS, 106%; in the assay with SNB-19 CNS, 106%; in the assay with U251 CNS, 96.1%; in the assay with PC-3 prostate, 90.5%; in the assay with SK-MEL-5 melanoma it was 114%. The growth was 102% with UACC-62 melanoma; 102% with LOX IMVI melanoma; 107% with SK-MEL-28 melanoma; 101% with SK-MEL-2 melanoma; 106% with EKVX NSCLC; 103% in the assay on SN12C renal. For the same molecule, the growth is 90.9% in the assay with TK-10 renal; 106% in the assay on ACHN renal; 88.3% in the assay with CAKI-1 renal; 97.3% in the assay on A498 renal; 91.9% in the assay on CCRF-CEM leukemia; 101% in the assay on MOLT-4 leukemia.
